Results on 16 compounds are retold here after PubChem BioAssay (NCATS).

Several values for one entry are separate records, joined by “and”; a condition that tells them apart may be missing. Equal values may be shown once. Results filed as inconclusive are left out. Activity calls are given as the source filed them. Calls follow the shape of the dose curve; as a rule, active = well fitted curve in the direction sought with a large enough effect; inconclusive = small, poorly fitted or top-dose-only effect, or another doubt; inactive = no such curve, though single readings can be large; an effect the other way counts as inactive or inconclusive. Positions of bridges follow the written chain, without caps; N, C: chain ends. Non-standard residues stand in square brackets, D forms with d. Residues, ends and D or L forms follow the SMILES beside them. ξ: configuration not given here. *: point of attachment. Sta = CC(C)C[C@H](N)[C@@H](O)CC(=O)O; Octanoyl(6-Me) = CCC(C)CCCCC(=O)*; ξThr(3R) = C[C@@H](O)C(N)C(=O)O; Isovaleryl = CC(C)CC(=O)*; dDab = NCC[C@@H](N)C(=O)O; Dab = NCC[C@H](N)C(=O)O

The target of assay [1] is Cellular tumor antigen p53 (Homo sapiens) (UniProt P04637). In words: Primary qHTS for small molecule compounds that upregulate eGFP-tagged delta133p53alpha (in N-terminal) cells. (AID 2060322). Also: nearly all actives have a fitted effect of over 75% in size.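 As to activation: cells pre-induced with doxycycline then dosed without doxycycline; 0% = DMSO vehicle and 100% = reference activator.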 The note with it: NCI-H358 eGFP-delta133p53alpha fluorescence, 24 h; activation: stronger effect = higher value. The method in brief: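 NCI-H358 cells pre-induced 24 h with 10 ng/ml doxycycline for eGFP-delta133p53alpha, plated dox-free and exposed 24 h at 37C to titrated compounds. Fixed, Hoechst-stained; gated GFP peak intensity by laser scanning cytometry, normalized to DMSO (0%) and 57.5 uM 5-azacytidine (100%).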

The nature of assay [2]: BET inhibitor-based combinations targeting novel dependencies in MECOM-rearranged (r) AML: SET-2 cell line (AID 2202231). Also: nearly all actives have a fitted effect of over 35% in size.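 As to viability: plate controls were DMSO treated cells for no effect and wells without cells for full effect.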 Particulars: SET-2 AML cells viability, CellTiter-Glo luminescence, 48 h; viability: stronger effect = lower value, concentration not given here. The method in brief:
(§1)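 Luminescent ATP readout (CellTiter-Glo) after 48 hr drug exposure gives viability. Curves span 11 concentrations and are normalized to DMSO and empty wells. Activity is reported as area under the curve and its Z-transform within each cell line.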
(Cellular ATP, detected with luciferase, serves as a proxy for viable cell number.)

Assay [3] is described as follows: BET inhibitor-based combinations targeting novel dependencies in MECOM-rearranged (r) AML: OCI-AML3 cell line (AID 2202232). Also: nearly all actives have a fitted effect of over 35% in size. The note with it: CellTiter-Glo luminescence, 48 h; Potency: OCI-AML3 viability; series mostly up to 46 µM. In outline:
as §1

Assay [4] in a line: BET inhibitor-based combinations targeting novel dependencies in MECOM-rearranged (r) AML: MV-4-11 cell line (AID 2202233). Also: nearly all actives have a fitted effect of over 45% in size. Particulars: MV-4-11 AML viability, CellTiter-Glo luminescence, 48 h; series mostly up to 46 µM. The method in brief:
(§2)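 Luminescent ATP readout (CellTiter-Glo, 15 min at room temperature) after 48 hr drug exposure gave viability. Dose-response curves, normalized to DMSO and empty-well controls, were summarized as area under the curve and its mean-centred Z-score.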

Assay [5] in a line: BET inhibitor-based combinations targeting novel dependencies in MECOM-rearranged (r) AML: AML-191 cell line (AID 2202236; also: nearly all actives have a fitted effect of over 35% in size). The note with it: AML-191 viability, CellTiter-Glo luminescence, 48 h; series mostly up to 46 µM. The method in brief:
as §1

The nature of assay [6]: BET inhibitor-based combinations targeting novel dependencies in MECOM-rearranged (r) AML: UCSD-AML1 cell line (AID 2202235). Also: nearly all actives have a fitted effect of over 40% in size. Particulars: UCSD-AML1 AML cells viability, CellTiter-Glo, 48 h; series mostly up to 46 µM. In outline:
as §2

A short description of assay [7]: BET inhibitor-based combinations targeting novel dependencies in MECOM-rearranged (r) AML: AML-194 cell line (AID 2202237; also: nearly all actives have a fitted effect of over 40% in size). Particulars: AML-194 (MECOM-r AML) viability, CellTiter-Glo, 48 h; series mostly up to 46 µM. In outline: as §1
The nature of assay [8]: BET inhibitor-based combinations targeting novel dependencies in MECOM-rearranged (r) AML: HNT-34 cell line (AID 2202234). Also: nearly all actives have a fitted effect of over 35% in size. Particulars: HNT-34 AML viability, CellTiter-Glo luminescence, 48 h; series mostly up to 46 µM. In outline: as §2
Potency is read from the fitted curve at half-maximal effect.

Cellular tumor antigen p53 (Homo sapiens), sequence (P04637 whole entry, looked up): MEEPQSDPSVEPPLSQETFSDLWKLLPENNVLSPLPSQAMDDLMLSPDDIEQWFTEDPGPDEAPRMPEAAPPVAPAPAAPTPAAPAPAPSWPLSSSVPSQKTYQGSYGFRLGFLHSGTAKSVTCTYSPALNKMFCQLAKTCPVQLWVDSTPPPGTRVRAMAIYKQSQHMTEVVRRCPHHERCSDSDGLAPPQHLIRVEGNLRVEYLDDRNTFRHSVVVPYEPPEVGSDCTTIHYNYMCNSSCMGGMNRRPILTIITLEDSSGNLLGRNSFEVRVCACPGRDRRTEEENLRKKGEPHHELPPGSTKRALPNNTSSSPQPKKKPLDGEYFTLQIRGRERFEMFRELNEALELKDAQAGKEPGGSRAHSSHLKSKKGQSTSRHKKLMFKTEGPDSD

As for `N#CNC(=NCCCCCCOc1ccc(Cl)cc1)Nc1ccncc1`, in assay [1], the activation was 37.2% (inactive). For the same compound, the Potency in assay [2] was 13200 nM (active); in assay [3], 10.5 nM (active); in assay [4] it was 37.2 nM (active); in assay [5] it was 18.6 nM (active).
By viability is commonly meant a read-out of living cells in per cent, often relative to untreated cells. Take `COc1cc2c(cc1OC)CC(=O)N(CCCN(C)C[C@H]1Cc3cc(OC)c(OC)cc31)CC2`: the activation in assay [1] was -11.1% (inactive). Further, the viability in assay [2] is 111% (inactive). Further, the Potency entry in assay [3], in assay [4], in assay [6], in assay [5] and in assay [7] was “inactive” each time.
As to `COc1cccc2c1C(=O)c1c(O)c3c(c(O)c1C2=O)C[C@@](O)(C(=O)CO)C[C@@H]3O[C@H]1C[C@H](N)[C@H](O)[C@H](C)O1`, the Potency in assay [1] was 12300 nM (active); in assay [2], 833 nM (active); in assay [3] it was 46.8 nM (active); in assay [4], 37.2 nM (active); in assay [6] it was 93.4 nM (active); in assay [5], 186 nM (active). In addition, the Potency in assay [7] is 186 nM (active).
For the compound `Nc1nc(Cl)nc2c1ncn2[C@H]1C[C@H](O)[C@@H](CO)O1`, in assay [1], the activation is 24.5% (inactive). For the same compound, the Potency in assay [2] was 263 nM (active); in assay [3] it was 83.3 nM (active); in assay [4] it was 93.4 nM (active); in assay [8] it was 74.2 nM (active); in assay [5], 83.3 nM (active); in assay [7], 74.2 nM (active).
Consider `CCCCCNC(=O)N1CCC(CN(Cc2ccc(Cl)cc2)Cc2ccc([N+](=O)[O-])s2)C1` (stereo unspecified), for which, in assay [1], the activation is -3.18% (inactive). Further, the Potency was 20900 nM (active) in assay [2], 18600 nM (active) in assay [3] and 20900 nM (active) in assay [4]. The Potency result in assay [6] and in assay [7] was “inactive” each time.
For `C[C@@H](NCc1cc2ccccc2[nH]1)c1cccc2ccccc12`, the activation in assay [1] was -11% (inactive). Besides, the Potency in assay [2] is 16600 nM (active); in assay [3] it was 14800 nM (active); in assay [4], 18600 nM (active); in assay [5], 13200 nM (active); in assay [7] it was 8330 nM (active).
`CC[C@H](NC(C)C)[C@H](O)c1ccc(O)c2[nH]c(=O)ccc12`: in assay [1], the activation is -13% (inactive) and -16.9% (inactive). The viability in assay [2] is 117% (inactive). In addition, the Potency entry in assay [3], in assay [4], in assay [6], in assay [5] and in assay [7] was “inactive” in each case.
In the case of `CC(C)CC(=O)N[C@H](C(=O)N[C@H](C(=O)N[C@@H](CC(C)C)[C@@H](O)CC(=O)N[C@@H](C)C(=O)N[C@@H](CC(C)C)[C@@H](O)CC(=O)O)C(C)C)C(C)C` (Isovaleryl-VV[Sta]A[Sta]-OH), the activation in assay [1] is -1.4% (inactive). Besides, the viability in assay [2] is 117% (inactive). For the same compound, the Potency entry in assay [3], in assay [4], in assay [6], in assay [5] and in assay [7] was “inactive” throughout.
As for `CN(C(Cc1ccc(OS(=O)(=O)c2cccc3cnccc23)cc1)C(=O)N1CCN(c2ccccc2)CC1)S(=O)(=O)c1cccc2cnccc12` (stereo unspecified), the activation in assay [1] was 8.08% (inactive). For the same compound, the viability in assay [2] is 92.1% (inactive). In addition, the Potency result in assay [3] was “inactive”. The results for the Potency in assay [4] and in assay [5] were 7420 nM (active) and 9340 nM (active), respectively.
On to `COc1cc(OC)c(C(=O)CCCN2CCCC2)c(OC)c1`, for which the activation in assay [1] is -15.1% (inactive) and 2.07% (inactive). The viability in assay [2] was 98% (inactive). Besides, the Potency result in assay [3], in assay [4], in assay [6] and in assay [7] was “inactive” throughout.
As to `COc1ccc(C=Cc2cc(OC)c(OC)c(OC)c2)cc1NC(=O)[C@H](N)CO`, the activation in assay [1] was 7.98% (inactive). The Potency in assay [2] is 263 nM (active); in assay [3], 296 nM (active); in assay [4], 296 nM (active); in assay [6], 372 nM (active); in assay [5] it was 332 nM (active); in assay [7] it was 296 nM (active).
In the case of `CCC(C)CCCCC(=O)N[C@@H](CCN)C(=O)NC(C(=O)N[C@H](CCN)C(=O)N[C@@H]1CCNC(=O)C([C@@H](C)O)NC(=O)[C@@H](CCN)NC(=O)[C@@H](CCN)NC(=O)[C@@H](CC(C)C)NC(=O)[C@H](Cc2ccccc2)NC(=O)[C@H](CCN)NC1=O)[C@@H](C)O` (stereo partly drawn) ({Octanoyl(6-Me)}-[Dab][ξThr(3R)][dDab][dDab][Dab]F[dL][dDab][dDab][ξThr(3R)]; lactam 4-C), in assay [1], the activation was 11.9% (inactive). Moreover, in assay [2], the viability was 126% (inactive). The Potency result in assay [3], in assay [4], in assay [8] and in assay [7] was “inactive” each time.
Take `COc1cc([C@@H]2c3cc4c(cc3[C@H](O)[C@H]3COC(=O)[C@H]23)OCO4)cc(OC)c1OC`: in assay [1], the activation was 24.1% (inactive). Also, the Potency in assay [2] was 37.2 nM (active); in assay [3], 37.2 nM (active); in assay [4], 41.7 nM (active); in assay [6], 41.7 nM (active); in assay [5], 37.2 nM (active).
Take `N=c1ccn2c(n1)O[C@H]1[C@@H](O)[C@@H](CO)O[C@H]12`: the activation in assay [1] is 18.1% (inactive). Moreover, the Potency was 1050 nM (active) in assay [2]; 5250 nM (active) in assay [3]; 1320 nM (active) in assay [4]; 235 nM (active) in assay [5]; 118 nM (active) in assay [7].
Consider `COc1c(C)c2c(c(O)c1C/C=C(\C)CCC(=O)OCCN1CCOCC1)C(=O)OC2`, for which the activation in assay [1] was -10.7% (inactive). Moreover, the Potency is 1320 nM (active) in assay [2]; 1320 nM (active) in assay [3]; 662 nM (active) in assay [4]; 1180 nM (active) in assay [6]; 1320 nM (active) in assay [5].
Regarding `O=C(O)c1cc(=O)[nH]c(=O)[nH]1`, the activation in assay [1] was 15.1% (inactive) and 14.7% (inactive). The viability in assay [2] is 111% (inactive). For the same compound, the Potency result in assay [3], in assay [4], in assay [6], in assay [5] and in assay [7] was “inactive” each time.
